In the supplement of paper PMC6555819:

Assays:
Assay in all cases: PBM binding z-score (relative to random genomic background probes); higher = stronger binding; sequences stand for … in GC…GCGATTGACAGCGTAGAATGAAGG
[1] = test system: FXR:RXRa (NR concentration 270 nM, RXRa partner concentration 90 nM)
Outline: (§1)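 Regression normalization was applied to scanned fluorescence from custom Agilent 4×180K protein-binding microarrays. Before scanning, arrays were incubated 1 h with ligand-free nuclear receptor dimers, and binding was detected with antibodies against each partner (one per run). Binding z-scores use the random background probes as reference.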

[2] = test system: LXRa:RXRa (NR concentration 270 nM, RXRa partner concentration 90 nM)
Outline: as §1

[3] = test system: LXRa homodimer (NR concentration 270 nM)
Outline: as §1

[4] = test system: LXRb:RXRa (NR concentration 270 nM, RXRa partner concentration 90 nM)
Outline: as §1

[5] = test system: LXRb homodimer (NR concentration 270 nM)
Outline: as §1

[6] = test system: PPARa:RXRa (NR concentration 270 nM, RXRa partner concentration 90 nM)
Outline: as §1

[7] = test system: PPARg:RXRa (NR concentration 180 nM, RXRa partner concentration 90 nM)
Outline: as §1

[8] = test system: PPARg:RXRa 270nM:90nM, anti-RXR (NR concentration 270 nM, RXRa partner concentration 90 nM)
Outline: as §1

[9] = test system: PPARg:RXRa 30nM:10nM, anti-RXR (NR concentration 30 nM, RXRa partner concentration 10 nM)
Outline: as §1

[10] = test system: PPARg:RXRa 90nM:30nM, anti-RXR (NR concentration 90 nM, RXRa partner concentration 30 nM)
Outline: as §1

CTAACTAGGTCATCCAGGACAGTGAATACATTGA
PBM binding z-score [1]: 4.13 | PBM binding z-score [2]: 3.08 | PBM binding z-score [3]: 1.1 | PBM binding z-score [4]: 2.34 | PBM binding z-score [5]: 0.444 | PBM binding z-score [6]: 5.16 | PBM binding z-score [7]: 8.66 | PBM binding z-score [8]: 7.07 | PBM binding z-score [9]: 4.48 | PBM binding z-score [10]: 7.08

CCAGACAGGTGAGAAGGTAACTCGGCCTCGATTA
PBM binding z-score [1]: -0.0113 | PBM binding z-score [2]: 0.14 | PBM binding z-score [3]: -0.0117 | PBM binding z-score [4]: -0.138 | PBM binding z-score [5]: -0.518 | PBM binding z-score [6]: 0.585 | PBM binding z-score [7]: 0.364 | PBM binding z-score [8]: 0.533 | PBM binding z-score [9]: -0.307 | PBM binding z-score [10]: 0.171

CCTGCTAGGTCAATGGTCAGTTAAAGCAGCTCGC
PBM binding z-score [1]: 3.02 | PBM binding z-score [2]: 2.09 | PBM binding z-score [3]: 0.0181 | PBM binding z-score [4]: 1.53 | PBM binding z-score [5]: -0.0412 | PBM binding z-score [6]: 3.22 | PBM binding z-score [7]: 4.36 | PBM binding z-score [8]: 4.88 | PBM binding z-score [9]: 2.78 | PBM binding z-score [10]: 4.69

TATACAGGGTAAAAGGCCAGAGTACGAATGTCGA
PBM binding z-score [1]: 0.526 | PBM binding z-score [2]: 0.732 | PBM binding z-score [3]: 0.094 | PBM binding z-score [4]: 0.483 | PBM binding z-score [5]: 0.559 | PBM binding z-score [6]: 2.02 | PBM binding z-score [7]: 3.63 | PBM binding z-score [8]: 4.11 | PBM binding z-score [9]: 2.26 | PBM binding z-score [10]: 3.82

AAATGTAGGTTACATCCGGGTCATTCAGGCTATG
PBM binding z-score [1]: 2.37 | PBM binding z-score [2]: 4.34 | PBM binding z-score [3]: 1.56 | PBM binding z-score [4]: 2.86 | PBM binding z-score [5]: 0.424 | PBM binding z-score [6]: 4.62 | PBM binding z-score [7]: 6.92 | PBM binding z-score [8]: 5.78 | PBM binding z-score [9]: 2.95 | PBM binding z-score [10]: 5.22

AGAACGAGGGCACGCTGAGTTGATAACAGAGTAG
PBM binding z-score [1]: 0.997 | PBM binding z-score [2]: 0.505 | PBM binding z-score [3]: -0.474 | PBM binding z-score [4]: 0.399 | PBM binding z-score [5]: -0.662 | PBM binding z-score [6]: 2.29 | PBM binding z-score [7]: 2.11 | PBM binding z-score [8]: 1.82 | PBM binding z-score [9]: 0.679 | PBM binding z-score [10]: 1.14

CCGACTGGGGCAAAGGCTACCATACTCAGTACGA
PBM binding z-score [1]: -0.192 | PBM binding z-score [2]: -0.314 | PBM binding z-score [3]: -0.186 | PBM binding z-score [4]: -0.213 | PBM binding z-score [5]: -1.35 | PBM binding z-score [6]: 2.78 | PBM binding z-score [7]: 6.74 | PBM binding z-score [8]: 6.84 | PBM binding z-score [9]: 5.04 | PBM binding z-score [10]: 6.61

CCTACTGGGCCATCAGGTCATTTATATCAACGTT
PBM binding z-score [1]: 1.48 | PBM binding z-score [2]: 1.03 | PBM binding z-score [3]: 1.99 | PBM binding z-score [4]: 1.81 | PBM binding z-score [5]: 0.176 | PBM binding z-score [6]: 2.79 | PBM binding z-score [7]: 2.76 | PBM binding z-score [8]: 3.29 | PBM binding z-score [9]: 1.06 | PBM binding z-score [10]: 2.57

TCTGCTAGGTCAGTTGGTTAGCTAACGAGCTGCC
PBM binding z-score [1]: 0.851 | PBM binding z-score [2]: 0.567 | PBM binding z-score [3]: -0.601 | PBM binding z-score [4]: 0.643 | PBM binding z-score [5]: 0.257 | PBM binding z-score [6]: 1.05 | PBM binding z-score [7]: 0.0463 | PBM binding z-score [8]: 1.19 | PBM binding z-score [9]: 1.17 | PBM binding z-score [10]: 1.34

CCTTACGGTTCACTCCAGGTTATAGCATCGGAGT
PBM binding z-score [1]: 2.82 | PBM binding z-score [2]: 6.46 | PBM binding z-score [3]: 2.54 | PBM binding z-score [4]: 3.58 | PBM binding z-score [5]: 0.998 | PBM binding z-score [6]: 2.21 | PBM binding z-score [7]: 0.562 | PBM binding z-score [8]: 0.77 | PBM binding z-score [9]: 0.224 | PBM binding z-score [10]: 0.483

CTCAAAAGGTCGGTTGAGGTGAGTATACGGATAA
PBM binding z-score [1]: 2.63 | PBM binding z-score [2]: 1.8 | PBM binding z-score [3]: -0.331 | PBM binding z-score [4]: 1.63 | PBM binding z-score [5]: 0.0339 | PBM binding z-score [6]: 2.98 | PBM binding z-score [7]: 0.821 | PBM binding z-score [8]: 1.29 | PBM binding z-score [9]: 0.383 | PBM binding z-score [10]: 0.881

CATACAGGGTCAGCTAGGCCAGAGTAGGGACGGC
PBM binding z-score [1]: 4.68 | PBM binding z-score [2]: 2.84 | PBM binding z-score [3]: -0.378 | PBM binding z-score [4]: 2.27 | PBM binding z-score [5]: 0.142 | PBM binding z-score [6]: 4.64 | PBM binding z-score [7]: 3.58 | PBM binding z-score [8]: 3.06 | PBM binding z-score [9]: 0.957 | PBM binding z-score [10]: 2.2

TCATATAGGTAAATGCTAGGTGCAAGTCCGATCT
PBM binding z-score [1]: 0.626 | PBM binding z-score [2]: 0.526 | PBM binding z-score [3]: 0.11 | PBM binding z-score [4]: 0.195 | PBM binding z-score [5]: 0.0143 | PBM binding z-score [6]: 1.05 | PBM binding z-score [7]: 0.562 | PBM binding z-score [8]: 2.08 | PBM binding z-score [9]: 3.84 | PBM binding z-score [10]: 2.96

ATAAGTAGGTTAGCTGGGGTCATTCAGACTAGGC
PBM binding z-score [1]: 4.71 | PBM binding z-score [2]: 5.52 | PBM binding z-score [3]: 3.28 | PBM binding z-score [4]: 4.94 | PBM binding z-score [5]: 1.18 | PBM binding z-score [6]: 5.41 | PBM binding z-score [7]: 6.1 | PBM binding z-score [8]: 5.42 | PBM binding z-score [9]: 3 | PBM binding z-score [10]: 5.01

GCGACTGGGGCATCAGCAGGTCACCATAACTTAA
PBM binding z-score [1]: 0.886 | PBM binding z-score [2]: 1.37 | PBM binding z-score [3]: 0.749 | PBM binding z-score [4]: 2.27 | PBM binding z-score [5]: -0.977 | PBM binding z-score [6]: 2.79 | PBM binding z-score [7]: 2.16 | PBM binding z-score [8]: 2.13 | PBM binding z-score [9]: 0.0296 | PBM binding z-score [10]: 1.03

TAGCCTAGATCATGGGCCAGTATACCACGCGAAC
PBM binding z-score [1]: -0.688 | PBM binding z-score [2]: -0.764 | PBM binding z-score [3]: -0.759 | PBM binding z-score [4]: -0.614 | PBM binding z-score [5]: -0.395 | PBM binding z-score [6]: -0.574 | PBM binding z-score [7]: 0.555 | PBM binding z-score [8]: -0.555 | PBM binding z-score [9]: -0.628 | PBM binding z-score [10]: -0.462

TGTCAAAGTCCAAAGGTAACGTAAGTATCCACAC
PBM binding z-score [1]: -0.0292 | PBM binding z-score [2]: 0.605 | PBM binding z-score [3]: -0.413 | PBM binding z-score [4]: 0.55 | PBM binding z-score [5]: -0.353 | PBM binding z-score [6]: 1.61 | PBM binding z-score [7]: 2.27 | PBM binding z-score [8]: 2.93 | PBM binding z-score [9]: 1.07 | PBM binding z-score [10]: 2.43

CCGAGTAAGTTATGGGGCATTCAGGCAACGGTGA
PBM binding z-score [1]: -0.323 | PBM binding z-score [2]: -0.322 | PBM binding z-score [3]: -0.465 | PBM binding z-score [4]: -0.146 | PBM binding z-score [5]: -0.649 | PBM binding z-score [6]: -0.0291 | PBM binding z-score [7]: 0.19 | PBM binding z-score [8]: 0.385 | PBM binding z-score [9]: -0.496 | PBM binding z-score [10]: 0.0497

CTACCAAGGTGTACAAGGTCGTTGATTACTATTC
PBM binding z-score [1]: 0.534 | PBM binding z-score [2]: 0.766 | PBM binding z-score [3]: 0.255 | PBM binding z-score [4]: 1.26 | PBM binding z-score [5]: -0.288 | PBM binding z-score [6]: 1.31 | PBM binding z-score [7]: 0.268 | PBM binding z-score [8]: 0.583 | PBM binding z-score [9]: -0.154 | PBM binding z-score [10]: 0.498

GAAACGAGGGCATTCGAGTTGATAGCATGGCGAT
PBM binding z-score [1]: 1.71 | PBM binding z-score [2]: 2.15 | PBM binding z-score [3]: -0.383 | PBM binding z-score [4]: 0.442 | PBM binding z-score [5]: -0.542 | PBM binding z-score [6]: 2.05 | PBM binding z-score [7]: 1.35 | PBM binding z-score [8]: 1.32 | PBM binding z-score [9]: 0.0683 | PBM binding z-score [10]: 0.829

TTACCAAGGTGAAGGTCGTTTATCCCTCTGTAGA
PBM binding z-score [1]: 1.45 | PBM binding z-score [2]: 1.55 | PBM binding z-score [3]: 0.229 | PBM binding z-score [4]: 1.54 | PBM binding z-score [5]: -0.0351 | PBM binding z-score [6]: 2.47 | PBM binding z-score [7]: 2.42 | PBM binding z-score [8]: 3.95 | PBM binding z-score [9]: 1.78 | PBM binding z-score [10]: 3.31

CCCGACAGGTGAAAGGTAACTCAGTCTGGTACGC
PBM binding z-score [1]: 0.639 | PBM binding z-score [2]: 0.898 | PBM binding z-score [3]: -0.133 | PBM binding z-score [4]: 0.876 | PBM binding z-score [5]: -0.143 | PBM binding z-score [6]: 3.39 | PBM binding z-score [7]: 5.1 | PBM binding z-score [8]: 5.75 | PBM binding z-score [9]: 3.73 | PBM binding z-score [10]: 5.61

TCTAGTTGGTCACGGAGGCCACACACGACGGGTA
PBM binding z-score [1]: 0.758 | PBM binding z-score [2]: 0.488 | PBM binding z-score [3]: -0.0408 | PBM binding z-score [4]: -0.0226 | PBM binding z-score [5]: -0.0385 | PBM binding z-score [6]: 1.02 | PBM binding z-score [7]: 1.19 | PBM binding z-score [8]: 1.94 | PBM binding z-score [9]: 3.1 | PBM binding z-score [10]: 2.46
